# Source: PubChem BioAssay
# The list is not random: actives were taken first. Their share in the collection is about 9.9%.
# KB-3-1 tox – qHTS assay for MDR1-selective chemotherapeutics: Primary screen using the parental adenocarcinoma cell KB-3-1; KB-3-1 viability, CellTiter-Glo ATP luminescence, 72 h; 400,000 compounds, 1.4% hits; AID 1347075, 2019; Potency, µM (top dose mostly 46.1 µM), hits mostly cytotoxic; also: nearly all actives have a fitted effect of over 60% in size
#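 Multi-concentration cytotoxicity screen in KB-3-1 cells grown in DMEM lacking phenol red with 10% FBS. After 72 h at 37 °C with compound, ATP-dependent luminescence was recorded.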
# KB-V1 cytotox – qHTS assay for MDR1-selective chemotherapeutics: Primary screen using the drug-selected MDR subline cells KB-V1. KB-V1 MDR cells viability, CellTiter-Glo, 72 h. Potency, µM (highest dose often 46.1 µM), actives largely listed as cytotoxic. 400,000 compounds, 3.4% hits; also: nearly all actives have a fitted effect of over 60% in size
#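 Compound-treated KB-V1 multidrug-resistant cells, 72 h, 37 degrees C; viability by CellTiter-Glo. Fitted qHTS curves give the values.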
# IL1B secr inh – qHTS for Inhibitors of Inflammasome Signaling: IL-1-beta AlphaLISA Primary Screen | THP-1 LPS/ATP IL-1B secretion, AlphaLISA, 16 h; stronger effect = lower value | activity change, % at 57.5 µM | 360,000 compounds, 4.7% hits; in the data active = activity change below about -50%; inconclusive = mostly about -30% to -49%
#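 THP-1 cells pretreated 1 hr with compounds (up to 57.5 uM final), then stimulated with LPS (250 ng/mL final) plus ATP (1.25 mM final); secreted IL-1B measured by AlphaLISA after 16 hr, decreased signal indicating inhibition.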
# SW480 rereplic – A quantitative high throughput screen for small molecules that induce DNA re-replication in SW480 colon adenocarcinoma cells | 340,000 compounds, 1.8% hits | SW480 DNA re-replication, Hoechst DNA content imaging, 48 h | Potency, µM (series often up to 46.1 µM), actives largely listed as activators; also: nearly all actives have a fitted effect of over 55% in size
#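 SW480 cells exposed to compounds for 48 hr at 37 C, 5% CO2, then Hoechst-stained 40 min. Nuclear DNA content imaged by fluorescence scanning (405 nm excitation, 500-530 nm emission); re-replication scored as increased high-intensity nuclei.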
# MCF10A rerep – A quantitative high throughput screen for small molecules that induce DNA re-replication in MCF 10a normal breast cells | MCF 10A DNA re-replication, Hoechst nuclear intensity, 48 h | Potency, µM (series often up to 46.1 µM), most hits filed as activators | 350,000 compounds, 2.9% hits; also: nearly all actives have a fitted effect of over 50% in size
# Hits are given with their value; – = inactive; ? = inconclusive; · = no result given. Unless noted, calls follow the shape of the dose curve; as a rule, active = well fitted curve in the direction sought with a large enough effect; inconclusive = small, poorly fitted or top-dose-only effect, or another doubt; inactive = no such curve, though single readings can be large; an effect the other way counts as inactive or inconclusive.
SMILES,KB-3-1 tox,KB-V1 cytotox,IL1B secr inh,SW480 rereplic,MCF10A rerep
Cc1cc(Sc2nnc(/N=C/N(C)C)s2)c2ccccc2n1,?,–,-89,?,9.2µM
CC12CCC(C(=O)Nc3cccc(Cl)c3)(C(Br)C1=O)C2(C)C (stereo not given),?,14.6µM,–,?,?
O=C1C=C(Nc2ccc(Cl)cc2)CC(c2ccc(Cl)cc2)C1 (stereo not given),–,23µM,-85,–,–
CCc1c(C)c(C#N)c2nc3ccccc3n2c1NCCCN(C)C,–,–,–,·,·
O=C(NCc1ccc(Cl)cc1)C1CCCN(c2ncnc3c2nc2n3CCCCC2)C1 (stereo not given),–,–,–,–,?
COc1ccc(CNC(=O)c2cnn(-c3ccc(F)cc3)c2-n2cccc2)cc1,–,?,·,·,·
CCOc1ccccc1NC(=O)C(=O)CC(=O)c1ccc(OC)cc1,–,16.4µM,–,–,–
COc1ccc(-c2nnc(CSc3ncnc4sc5c(c34)CCC5)o2)cc1OC,–,20.6µM,–,?,–
CCOc1ccc(-n2cc(-c3ccc(OC)c(OC)c3)[nH]c2=S)cc1,–,–,–,–,–
C=CCc1cccc(/C=N/NC(=O)C(C)Nc2cccc(C)c2)c1O (stereo not given),?,–,–,3.3µM,–
Cc1ccc(CN2CC(C(=O)Nc3cc(C)ccn3)CC2=O)cc1 (stereo not given),–,?,–,29µM,–
O=C(Nc1ccc(Cl)cn1)c1cccc(S(=O)(=O)N2CCCCCC2)c1,?,?,–,·,·
CCOC(=O)c1c(C)oc2c(F)c(F)c(F)c(F)c2c1=O,?,?,-121,?,6.5µM
CC(C)(C)SCCNC(=O)/C=C/c1ccc(F)cc1,–,–,–,–,–
CC(C)C(NC(=O)c1ccc(Cl)c([N+](=O)[O-])c1)C(=O)NCc1ccccn1 (stereo not given),–,–,–,–,–
COCCn1c(SCC(=O)NC(C)c2ccc(F)cc2)nc2ccccc21 (stereo not given),–,–,–,?,?
COc1ccc(OC)c(Nc2ncnc3c2cnn3-c2cccc(C)c2)c1,?,?,–,7.31µM,?
CC1CC2=C(NC(=S)NC2c2cccc(F)c2)/C(=C/c2cccc(F)c2)C1 (stereo not given),?,?,-64,–,?
CC(C)(C#CCN1CCCCC1)OCCOC(c1ccccc1)c1ccccc1,?,?,-61.3,–,?
COc1cc(NC(=O)CCCOc2cc(=O)n(C)c3ccccc23)cc(OC)c1OC,–,–,·,·,·
NNC(=O)c1sccc1OCc1ccc(F)cc1,–,?,–,–,–
COc1cc(OC)c(NC(=O)Cn2c(=O)nc(-c3ccccc3)c3ccccc32)cc1Cl,–,–,·,·,·
Cc1ccc(S(=O)(=O)c2nc(-c3cccc(C)c3)oc2N2CCN(c3ccccc3)CC2)cc1,–,–,·,·,·
COc1cccc(OC)c1C(=O)Nc1ccc2c(c1)OCCO2,–,–,–,–,–
Cc1ccc(C)c(-n2ccnc2SCC(=O)c2c(N)n(C3CC3)c(=O)[nH]c2=O)c1,–,–,–,18µM,–
SMILES,KB-3-1 tox,KB-V1 cytotox,IL1B secr inh,SW480 rereplic,MCF10A rerep
Cc1occc1C(=O)Nc1ccc(OCc2ccccc2)cc1,–,16µM,–,–,–
CCNc1nc(SCC(=O)Nc2ccc(Cl)c(Cl)c2)nc(N2CCOCC2)n1,?,–,-59,–,?
COCc1cc(CN2CCCC(C(=O)Nc3ccc(-c4ccco4)cc3)C2)ccc1OC (stereo not given),?,–,–,23µM,–
COC(=O)[C@@]1(Cc2ccc(OC)cc2)[C@H]2c3cc(C(=O)N4CCCC4)n(CCc4ccc(OC)c(Br)c4)c3C[C@H]2CN1C(=O)c1ccccc1,?,18µM,–,·,·
C#CC[N+](C)(C)C(C#Cc1ccccc1)CC=C (stereo not given),?,?,-73,–,?
CCOc1ccc(N2C=Nc3ccc(OCC)cc3C2)cc1,–,–,-59.5,–,–
Cc1ccc(Nc2nc(Nc3ccc(C)cc3)nc(SC3=NCCS3)n2)cc1,–,–,–,?,?
CSC1=NC(C)(C)C=C(/C=C/c2c(Cl)cccc2Cl)N1,–,–,-97,–,?
CCCCNc1nc2c(S(=O)(=O)c3ccc(C)c(C)c3)nnn2c2ccsc12,–,–,·,·,·
Cc1ccc2nc(-c3ccccn3)c(Nc3ccccc3C)n2c1,?,0.73µM,–,3.7µM,?
Cc1[nH]c2ccc(F)cc2c1CCN(Cc1ccncc1)C(=S)Nc1ccccc1,–,?,-69.5,–,–
CCOC(=O)c1c(C)c(C(=O)Nc2ccc3c(c2)OCCO3)c(C)n1C,?,15µM,–,–,?
CCn1nc(NS(=O)(=O)c2ccc(NC(C)=O)cc2)c2cc3ccccc3nc21,–,–,–,–,–
COc1ccccc1NC(=O)c1oc2ccccc2c1NC(=O)c1cccc(OC)c1OC,12µM,?,·,·,·
Cc1cc(=O)[nH]c(SCc2cccc3ccccc23)n1,–,–,–,–,–
CC(C(=O)O)N(c1ccccc1Cl)S(C)(=O)=O (stereo not given),–,–,–,–,–
COc1ccc(CCN(Cc2cc3cc(C)cc(C)c3nc2Cl)C(=O)C2CC2)cc1,?,?,-69,?,–
CCOCCCn1c(SCC(=O)Nc2ccc3[nH]c(=O)[nH]c3c2)nc2ccccc2c1=O,?,–,-54,–,–
COc1ccc(C(CNC(=O)c2oc3ccc(Br)cc3c2C)N2CCCCC2)cc1 (stereo not given),?,?,-82,–,–
OC(CCN1CCC2CCC(C2)C1)c1ccc(Br)cc1 (stereo not given),?,–,–,15µM,–
CC1CCCN(CCOCCOc2ccc(Br)cc2Cl)C1 (stereo not given),?,–,?,?,?
COc1ccc(NC(=O)C2CCCO2)cc1 (stereo not given),–,–,–,–,–
O=C(CSc1nnc(NC(=O)c2ccccc2F)s1)NCc1ccco1,·,·,–,–,–
COC(=O)[C@]12CCCCC=C1N(CCc1ccc(OC)c(OC)c1)C(=O)[C@H](CC(=O)NCc1cccc(C(F)(F)F)c1)C2,?,15µM,–,·,·
Cc1ccc([N+](=O)[O-])cc1NC(=O)CN(c1ccccc1)S(=O)(=O)N(C)C,–,–,·,·,·
COCCSc1ccccc1C(=O)NCc1ccc(S(N)(=O)=O)cc1,–,?,–,–,–
